Mtb FBA inh: inhibits M. tuberculosis FBA enzyme | 360,000 compounds, 2.3% hits | purified M. tuberculosis FBA, fluorescence read-out | P9WQA3 | inhibition, % at 1 µM; in the data active means inhibition above about 27%;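 further: 0% = vehicle and 100% = reference inhibitor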
GDH-TPI inh: counter-screen for M. tuberculosis FBA inhibitors: GDH-TPI coupled enzymes; GDH-TPI coupled enzyme counterscreen, NADH absorbance; inhibition, % at 4.8 µM; 360,000 compounds, 1.2% hits; AID 588335; in the data active means inhibition above about 30%;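 further: 0% = DMSO wells and 100% = wells lacking the enzyme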
Mtb BioA inh: blocks M. tuberculosis BioA enzyme activity; purified M. tuberculosis BioA enzyme, plate reader; inhibition, % at 9.99 µM; 360,000 compounds, 0.096% hits; AID 602481; in the data active means inhibition above about 40%
Rv3671c inh: inhibits the M. tuberculosis serine protease Rv3671c | P9WHR9 | inhibition, % at 5.96 µM | 320,000 compounds, 0.048% hits | AID 2606; in the data active means inhibition above about 38%;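 further: extracellular domain of Rv3671c used as enzyme; 0% = enzyme with DMSO and 100% = no enzyme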
Target sequence (P9WHR9 whole entry, looked up, the tested form may be a part): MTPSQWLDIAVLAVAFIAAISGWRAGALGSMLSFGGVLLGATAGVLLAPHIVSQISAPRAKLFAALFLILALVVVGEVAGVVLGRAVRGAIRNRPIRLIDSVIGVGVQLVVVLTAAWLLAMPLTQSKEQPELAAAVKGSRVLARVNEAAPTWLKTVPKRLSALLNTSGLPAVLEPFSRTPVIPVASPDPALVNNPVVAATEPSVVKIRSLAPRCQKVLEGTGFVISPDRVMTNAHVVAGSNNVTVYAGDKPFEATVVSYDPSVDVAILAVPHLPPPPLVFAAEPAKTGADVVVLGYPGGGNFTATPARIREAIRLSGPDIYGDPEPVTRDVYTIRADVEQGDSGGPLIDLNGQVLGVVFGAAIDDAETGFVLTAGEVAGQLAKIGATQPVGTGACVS
FadD28 FP inh: blocks FadD28 binding to the bisubstrate probe; AID 588549; 360,000 compounds, 0.22% hits; inhibition, % at 12.5 µM; fluorescence polarization; in the data active means inhibition above about 8.5%, passing the limit was not always enough
Numbers without * were called inactive; nt = no result shown; + = active, no number. Only some compounds are listed: those with a hit (about 3% of all), similar ones and a draw of the others.

SMILES	Mtb FBA inh	GDH-TPI inh	Mtb BioA inh	Rv3671c inh	FadD28 FP inh
COc1ccc([N+](=O)[O-])cc1/C=N/NC(=O)/C(=C\c1cccs1)NC(=O)c1ccccc1	-1.6	43.4*	7.9	-5.5	-1.4
COc1ccc(C(=O)Nc2ccc3c(c2)OC[C@H](C)N(C(C)=O)C[C@H](C)[C@H](OC)CN(C)C3=O)cc1	nt	nt	4.2	nt	nt
O=C(O)c1ccc(N/N=C/c2ccc(-c3ccccc3)cc2)cc1	6.7	26.2	nt	nt	18.5*
C[C@H](CO)N1C[C@H](C)[C@H](CN(C)C)OCCCC[C@H](C)Oc2ccc(NC(=O)Cc3ccccc3)cc2C1=O	nt	nt	-2.4	nt	nt
C[C@@H]1CN([C@H](C)CO)C(=O)c2cc(NC(=O)c3ccncc3)ccc2O[C@H]1CN(C)Cc1ccccc1	nt	nt	0.6	nt	nt
CC12CCC(C(=O)Nc3cccc(Cl)c3Cl)([C@H](Br)C1=O)C2(C)C (stereo partly specified)	113.1*	0.0	nt	-3.5	-0.3
COc1ccccc1NC(=O)Cn1c(C)nc2c(sc(=S)n2Cc2ccco2)c1=O	0.6	31.7*	0.0	-10.0	-5.8
C[C@H](CO)N1C[C@H](C)[C@H](CN(C)C(=O)C2CC2)Oc2cc(C#CCN(C)C)ccc2S1(=O)=O	nt	nt	-0.6	nt	nt
COCCCn1c(=NC(C)=O)c(C#N)cc2c(=O)n3cccc(C)c3nc21	+	-0.8	-0.8	3.4	0.4
Cc1c(C)c2cc(Cl)c(OCC(=O)NC3CC(C)(C)NC(C)(C)C3)cc2oc1=O	18.8	14.8	-2.0	-2.5	-2.7
C[C@H](CO)N1C[C@H](C)[C@@H](CN(C)S(=O)(=O)c2ccccc2)Oc2ccc(NC(=O)CCCN(C)C)cc2C1=O	nt	nt	-0.4	nt	nt
CC(=O)Nc1cccc(-c2nc3ccc(NC(C)=O)cc3s2)c1	+	21.2	nt	-18.7	-3.2
CO[C@H]1CN(C)C(=O)c2ccc(NC(C)=O)cc2OC[C@@H](C)N(C(=O)c2ccccn2)C[C@H]1C	nt	nt	5.4	nt	nt
Cc1ccc(C(=O)CC(SCC(=O)O)c2ccc([N+](=O)[O-])cc2)cc1 (stereo unspecified)	1.4	8.1	nt	-20.3	-0.3
O=[N+]([O-])c1ccc(/C=N/Nc2nc(N3CCCCC3)nc(N3CCCCC3)n2)cc1	-0.4	-0.6	nt	-4.1	-4.2
Cc1ccc(/C=N/Nc2ccc(C(=O)O)cc2)o1	1.7	19.7	nt	-2.3	-0.9
C[C@@H]1CCCCO[C@@H](CN(C)C)[C@@H](C)CN([C@H](C)CO)C(=O)c2cc(NC(=O)NC3CCCCC3)ccc2O1	nt	nt	-1.4	nt	nt
CCOCCC(=O)Nc1ccc2c(c1)c(=O)n(C)n2CC=C(C)C	+	11.6	0.4	nt	-1.3
Cc1cc(OCC(=O)NCCc2ccc(Cl)cc2)c2c(C)cc(=O)oc2c1	4.2	0.8	-0.5	-0.1	-1.2
COc1ccc(-c2nc3ccccc3nc2-c2ccccc2)cc1OC	-1.6	31.4*	7.5	0.3	-3.1
NS(=O)(=O)c1ccc(N/N=C/c2ccc(C(=O)O)cc2)c([N+](=O)[O-])c1	-19.7	66.7*	13.3	-1.3	1.6
CO[C@@H]1CN(C)C(=O)c2cc(NC(=O)Nc3c(C)noc3C)ccc2OC[C@H](C)N(C)C[C@@H]1C	nt	nt	-5.3	nt	nt
O=C(N/N=C/c1cc2cc3c(cc2nc1Cl)OCO3)c1ccncc1	-1.1	68.7*	nt	6.6	-0.9
OC[C@@H]1[C@H](c2ccc(-c3ccc(F)cc3)cc2)[C@@H]2CN(CCC(F)(F)F)CCCCN12	nt	nt	-0.8	nt	nt
O=C(NCCCN1CCOCC1)c1c(O)c2ccccc2[nH]c1=O	-0.6	-2.1	-0.5	-3.6	-2.5
SMILES	Mtb FBA inh	GDH-TPI inh	Mtb BioA inh	Rv3671c inh	FadD28 FP inh
O=C(N/N=C/c1ccc[nH]1)c1sc2ccccc2c1Cl	-3.7	37.5*	2.0	-2.1	-3.9
Cc1cc2oc(=O)c(CC(=O)O)c(C)c2c2occ(C(C)(C)C)c12	15.3	18.4	2.9	-5.5	-1.1
C/C(=N\NC(=O)c1ccc(N(C)C)cc1)c1ccc(C)c(C)c1	1.4	12.7	nt	11.1	-0.1
CCC(=O)Nc1ccc2c(c1)C(=O)N(C)C[C@@H](OC)[C@@H](C)CN(Cc1cccnc1)[C@H](C)CO2	nt	nt	-1.8	nt	nt
O=C(/C=C/c1ccccc1)Nc1ccc(NC(=O)c2cccs2)cc1	-2.8	34.7*	0.1	-4.0	-1.5
Cc1cccc(Nc2ncc3c(n2)CC(c2ccco2)CC3=O)c1 (stereo unspecified)	-0.4	26.4	0.6	-20.8	-0.8
COc1ccc(/C=C(\NC(=O)c2cccs2)C(=O)Nc2ccccc2C)cc1OC	-0.1	38.3*	-1.1	5.6	-3.0
Oc1c(C(Nc2nccs2)c2ccc(C(F)(F)F)cc2)ccc2cccnc12 (stereo unspecified)	123.6*	7.6	nt	nt	2.2
Cc1noc(NS(=O)(=O)c2ccc(NC(=O)c3cnc4scc(C)n4c3=O)cc2)c1C	-2.4	49.0*	0.9	3.3	-2.7
Cc1cc2oc(=O)c(CC(=O)NCCCN(C)C)c(C)c2c2occ(C(C)(C)C)c12	nt	nt	nt	-5.8	nt
COCCNC(=O)C[C@@H]1C[C@@H]2c3cc(NS(=O)(=O)c4ccc(F)cc4)ccc3O[C@@H]2[C@@H](CO)O1	nt	nt	-0.2	nt	nt
O=C(NCc1ccccn1)c1cc(-c2ccccc2)nc2ccccc12	5.1	2.5	nt	-7.9	-1.0
C/C=C/c1ccc([C@@H]2[C@H](C#N)N(C(=O)NC3CCCC3)[C@H]2CO)cc1	nt	nt	0.8	nt	nt
Cc1nc2sc3c(NCc4ccco4)ncnc3c2c2c1COC(C)(C)C2	5.4	-1.3	-1.6	-3.5	-8.0
CN(C)Cc1ccccc1-c1cccc2nccn12	142.4*	9.3	1.8	nt	-1.9
COc1cccc(-c2cnc3c(c2)C(=O)N([C@@H](C)CO)C[C@@H](C)[C@H](CN(C)Cc2ccncc2)O3)c1	nt	nt	0.2	nt	nt
CO[C@@H]1CN(C)C(=O)c2cccc(C#N)c2OC[C@H]2O[C@H](CC[C@H]2OC)CCN(C)C(=O)[C@H]1C	nt	nt	-1.8	nt	nt
C(=N\n1cnnc1)/c1cccn1-c1ccccc1	-3.7	32.0*	-0.2	-3.6	-2.1
Cc1nc2c(C(=O)N3CCCC3)cnn2c(C)c1Cc1c(F)cccc1Cl	6.1	2.1	nt	6.1	-0.1
CCOC(=O)c1nc(Nc2ccc(C(=O)O)cc2)c2ccccc2n1	-3.7	31.3*	-1.8	7.1	-3.2
COc1cccc(C(=O)N2CCC3(CC2)OCCO3)c1	-0.4	-10.8	-1.7	-3.8	-3.4
CCOc1ccc(C2/C(=C(\O)c3ccc4c(c3)OCCO4)C(=O)C(=O)N2CCN2CCOCC2)cc1OC (stereo unspecified)	0.3	34.0*	-3.3	nt	0.1
COc1ccc2c(C(=O)NCCCCO)c(-c3ccc(S(C)(=O)=O)cc3)sc2c1	+	19.6	-0.7	1.7	-1.7
O=C(O)c1cc(-c2ccc(/C=C3/SC(=S)N(Cc4ccccc4)C3=O)o2)ccc1Cl	-2.0	5.7	-0.4	nt	27.9*
COc1ccc2nc(NC(=O)CNS(=O)(=O)c3cccs3)sc2c1	2.8	8.3	0.2	-5.7	-1.1
CCOC(=O)c1ccc(NC(=S)N(CCN(C)C)Cc2cccs2)cc1	4.3	-1.2	nt	-9.4	10.2*
COc1cc(C2C=C(c3cccs3)Nc3ncnn32)cc(OC)c1OC (stereo unspecified)	-4.8	41.5*	nt	nt	-1.5
COc1ccccc1/C=C/C=N/NC(=O)c1cc(-c2ccco2)[nH]n1	-0.7	32.2*	0.0	-11.2	-5.0
CC1(C)CC(=O)c2sc(NC(=O)C3COc4ccccc4O3)nc2C1 (stereo unspecified)	2.2	33.6*	-0.3	-4.0	-2.8

Compound activity (PubChem)
